High-throughput results: PubChem, The Scripps Research Institute Molecular Screening Center
This is a sample that favours compounds with a hit; in the whole collection about 3.5% have one here.
FBW7 act = human FBW7 E3 ligase activation, primary screen. AID 1259310. actives 0.13% (n = 650,000). Q969H0. AlphaScreen FBW7–phospho-cyclin E peptide binding, activator screen. normalized activity (activation), % at 26.1 µM; in the data active = normalized activity above about 1.9%;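 also: purified mutant Fbw7 with reduced substrate affinity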
MITF inh = human MITF inhibition, primary screen; AID 1259374; AlphaScreen MITF homodimerization, bead proximity signal; actives 0.91% (n = 650,000); O75030; inhibition, % at 2.6 µM; in the data active = inhibition above about 50%;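 also: 0% = vehicle wells with protein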
Target sequence (O75030 whole entry, looked up): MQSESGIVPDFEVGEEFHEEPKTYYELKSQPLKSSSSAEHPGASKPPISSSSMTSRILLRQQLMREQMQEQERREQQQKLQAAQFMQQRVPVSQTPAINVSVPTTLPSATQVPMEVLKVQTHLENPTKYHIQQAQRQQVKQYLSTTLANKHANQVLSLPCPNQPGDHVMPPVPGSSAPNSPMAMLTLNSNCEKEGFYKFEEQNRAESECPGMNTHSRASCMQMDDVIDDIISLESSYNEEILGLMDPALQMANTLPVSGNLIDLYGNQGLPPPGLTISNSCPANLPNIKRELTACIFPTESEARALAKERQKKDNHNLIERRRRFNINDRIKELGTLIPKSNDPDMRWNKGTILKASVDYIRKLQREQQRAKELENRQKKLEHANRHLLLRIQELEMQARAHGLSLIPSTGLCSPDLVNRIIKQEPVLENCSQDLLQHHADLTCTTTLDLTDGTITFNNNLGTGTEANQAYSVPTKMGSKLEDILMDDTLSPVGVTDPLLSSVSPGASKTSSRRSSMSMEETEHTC
GPR151 ag = activates the human receptor GPR151. Q8TDV0. PathHunter beta-arrestin GPR151 cells, luminescence. activation, % at 11.2 µM. actives 1% (n = 650,000). AID 1508602; in the data active = activation above about 4.9%;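 also: 0% = median of compound wells and 100% = cells with positive control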
TEAD-YAP inh = TEAD-YAP interaction inhibition | actives 1.4% (n = 640,000) | HEK-TIYL cells, TEAD-Gal4/YAP UAS-luciferase luminescence | inhibition, % at 9.12 µM; in the data active = inhibition above about 32%;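 also: 0% = median of test compound wells and 100% = reference inhibitor wells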
GPR151 conf act = confirmation of human GPR151 activators; shares compounds with GPR151 ag; GPR151 PathHunter beta-arrestin cells, luminescence, 90 min; % of EA-reagent control over plate median; activation, % at 11.2 µM; 6,700 tested, under 10 active; AID 1508609;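 active = mean percent activation across replicates above the confirmation screen cutoff of 4.91%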
GPR119 counter = GPR119 activation, counter-screen for GPR151 activators; shares compounds with GPR151 ag; GPR119 PathHunter beta-arrestin cells, luminescence, 90 min; 0 = compound-well median, 100 = enzyme-acceptor control; activation, % at 11.2 µM; actives 0.3% (n = 6,700); AID 1508611;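 active = mean percent activation in the counterscreen above 29.09%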;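 also: counterscreen on off-target GPR119 to flag nonselective hits from the GPR151 activator screen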
Starred values were filed as active, the others as inactive; . = no result shown.

SMILES	FBW7 act	MITF inh	GPR151 ag	TEAD-YAP inh	GPR151 conf act	GPR119 counter
O=C(O)Cn1nc(Cc2ccncc2)c2ccccc2c1=O	0.7	16.3	-0.6	1.6	.	.
O=[N+]([O-])c1ccc(CSC2=NCCN2S(=O)(=O)c2ccc([N+](=O)[O-])cc2)cc1	-0.1	3.5	1.7	3.9	.	.
Cc1cc(NC(=O)c2ccccc2)ccc1-c1cc2ccccc2oc1=O	0.6	5.6	-1.7	-1.2	.	.
O=S(=O)(CCc1ccccc1)NCC1(c2cccs2)CCCC1	0.1	-2.7	5.2*	1.9	0.0	0.3
N#Cc1ccc(Oc2ccc(NC(=O)/C=C\C(=O)O)cc2)cc1	-0.1	5.3	5.3*	-5.0	0.9	9.0
CC(C)CCNc1nc2c(c(=O)[nH]c(=O)n2C)n1CCO	0.0	10.5	0.2	-1.9	.	.
O=Cc1ccc(-c2nccnc2NS(=O)(=O)c2cccc(Cl)c2)cc1	-0.1	7.6	5.0*	9.1	-0.4	-6.5
CC1(C)Cc2c(C#N)c(N3CCCC3)nc(-c3ccco3)c2CO1	0.0	-4.0	11.6*	0.4	0.8	3.7
COc1cccc(-c2cc(C(F)(F)F)c(C#N)c(SCC(N)=O)n2)c1	1.0	16.3	0.7	4.3	.	.
Oc1ccc(Br)cc1-c1nnc2ccc3ccccc3n12	0.1	15.4	10.2*	5.6	0.0	14.4
O=C(Cc1cccs1)N/N=C\c1ccc(O)c(O)c1	-0.1	-6.8	5.3*	-14.4	-0.3	1.0
COc1ccc2[nH]cc(CCNC(=O)Cc3cccs3)c2c1	0.3	11.9	1.5	2.9	.	.
CCOc1c(Br)cc(C2C(C(=O)N3CCOCC3)=C(C)NC3=C2C(=O)CCC3)cc1OC (centres undefined)	0.1	-0.9	6.2*	3.9	-0.5	-0.9
CCS(=O)(=O)N1CCN=C1SCc1ccccc1	-0.4	-6.7	5.6*	4.6	1.2	10.1
CCCN(Cc1ccc([N+](=O)[O-])cc1)CC1CC1	-0.2	-1.4	-1.5	2.8	.	.
CC1CN2C(=O)Cc3c(S(=O)(=O)Nc4ccc(F)cc4)ccc(c32)S1 (centres undefined)	0.0	10.1	0.0	23.4	.	.
COc1ccccc1OCc1nnc(SCCN2CCOCC2)o1	-0.3	-1.6	5.9*	6.7	0.6	7.4
Cc1ccc(NC(=O)Nc2nnc(N3CCCCC3)s2)c(Cl)c1	-0.1	-3.1	5.3*	4.6	-0.1	-8.5
Cc1nc(NC(C)c2ccccc2)cc(-c2ccccc2F)n1 (centres undefined)	0.1	11.7	5.8*	1.8	-1.6	-9.6
C=CCOc1ccc(C=C2C(=O)N(C)C(=S)N(C)C2=O)cc1I	0.4	13.2	-0.9	15.0	.	.
OCCCNc1ncc(-c2ccc(Cl)cc2)cn1	0.1	0.1	5.8*	-4.5	-0.6	-1.3
NC(=O)COC(=O)c1cccc(S(=O)(=O)N2CCCc3ccccc32)c1	0.0	0.1	6.1*	-3.9	-0.4	-1.2
O=c1nc(N/N=C/c2ccccc2Cl)cn[nH]1	0.4	2.4	-5.8	18.2	.	.
CCc1cccc(NC(=O)c2sccc2S(=O)(=O)N(C)c2ccc(C)cc2)c1	-0.4	-2.3	6.0*	-4.6	0.2	-6.5
CCOc1ccc(NC(=O)CNC(=O)c2ccc(C(C)(C)C)cc2)cc1	0.1	7.5	9.1*	7.6	-0.2	-9.3
SMILES	FBW7 act	MITF inh	GPR151 ag	TEAD-YAP inh	GPR151 conf act	GPR119 counter
COc1ccccc1CNC(=O)CCS(=O)(=O)Cc1ccccc1F	0.0	13.2	-0.5	-1.4	.	.
Cn1ccnc1C(NC(=O)Cc1ccc(O)cc1)c1ccccc1 (centres undefined)	-0.1	-0.9	0.2	-10.5	.	.
CCCOC(=O)c1c(NC(=O)OC)sc2c1CCC(C)C2 (centres undefined)	1.2	13.1	6.0*	-4.4	-0.9	-8.4
Cc1ccc(N(CC(=O)O)C2SC(=O)NC2=O)cc1 (centres undefined)	-0.1	12.9	5.7*	1.6	1.6	1.4
CN(c1ccc(C(=O)Nc2ccc(F)c(Cl)c2)cc1)S(=O)(=O)c1ccccc1	0.2	12.0	5.4*	2.6	-0.1	5.6
CCCC1(C)N=C(c2ccc(CC)cc2)CC(c2cc(Br)ccc2O)N1 (centres undefined)	0.2	12.2	11.5*	-2.4	-0.2	7.6
COc1ccc(/C=C(\C#N)C(=O)Nc2ccccn2)cc1	0.1	4.5	5.1*	2.2	1.5	6.5
COc1ccc(N2CCN(C3CCCN(C(=O)CN4CCOC4=O)C3)CC2)cc1 (centres undefined)	0.2	8.6	2.4	-7.1	.	.
Cc1nc2ccc(N/C=C3\C(=O)C(C)(C)Oc4ccc5ccc(=O)oc5c43)cc2s1	-0.1	1.5	5.8*	-9.8	0.8	5.0
O=C(CCC(=O)Nc1ccc2c(c1)OCCO2)Nc1ccc2c(c1)OCCO2	0.0	16.3	-2.0	0.7	.	.
O=C(Cn1cnc2scc(-c3ccccc3)c2c1=O)NCc1cccnc1	-0.2	-12.5	-0.9	-4.3	.	.
COc1ccc(C2CC(=O)N(CC(=O)Nc3cc(C)on3)c3ccccc3S2)cc1 (centres undefined)	-0.1	7.2	-2.7	26.4	.	.
O=C(O)C#CC(O)(c1ccccc1)c1ccccc1	0.0	2.3	1.1	2.7	.	.
COc1cc2c(cc1OC)CN(Cc1cccc([N+](=O)[O-])c1)CC2	0.0	11.5	8.0*	-1.8	0.5	13.0
CCn1cc(CN2CCN3C(=O)[C@H](Cc4ccccc4)N(C)C(=O)[C@H]3C2)c(C)n1	-0.1	11.7	1.3	-1.4	.	.
COc1ccccc1NC(=O)Cn1c(C)cc(=O)c2cccc(C)c21	0.0	-1.4	1.1	3.1	.	.
CCCC(=O)Oc1coc(CSc2nnc(NC(=O)C3CC3)s2)cc1=O	-0.1	10.8	5.4*	14.2	-1.1	-3.7
Cc1cccc(NC(=O)c2cc3n(n2)C(C(F)(F)F)CC(c2ccc4c(c2)OCO4)N3)c1C (centres undefined)	-0.1	-2.2	-0.2	-3.1	.	.
O=C(CCCCCCN1C(=O)c2ccccc2C1=O)NN(c1ccccc1)c1ccccc1	0.0	8.8	6.2*	-3.4	0.9	5.9
Cc1ccc(C)c(NC(=O)C(C)N2Cc3ccccc3C2=O)c1 (centres undefined)	-0.2	-10.2	-0.2	-5.4	.	.
COc1ccc(Cl)cc1-n1c(=S)sc2c(=O)[nH]c(SCc3ccccc3C)nc21	0.0	-4.8	-0.2	-6.5	.	.
COc1ccc(C(=O)Oc2ccc3c(c2)O/C(=C\c2ccncc2)C3=O)cc1OC	0.0	-12.7	0.2	7.6	.	.
CCOC(=O)N1CCC(NC(=O)C(=O)CC(=O)c2ccc(OC)cc2)CC1	-0.1	3.8	5.4*	12.8	0.4	12.8
Cc1ccc(C2C3=C(CC(C)(C)CC3=O)Nc3n[nH]c(C)c32)cc1 (centres undefined)	0.1	5.7	8.4*	8.6	-0.2	0.0
CCOC(=O)C(NS(=O)(=O)c1cccc2nsnc12)c1ccccc1Cl (centres undefined)	0.0	6.4	-0.2	2.8	.	.
